In PubChem BioAssay (Tox21) one finds Potency and max response data, which are given here for 14 compounds.

Test [1] can be described thus: qHTS RealTime-Glo MT Cell Viability Assay in HEK293 cells - 16 hour (AID 1224872). Further: nearly all actives have a fitted effect of over 50% in size. Further: potency means the concentration at half of the fitted maximal effect. The essentials: (§1)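 HEK293 cells seeded with NanoLuc/prosubstrate reagent, rested 5 h at 37 C, then dosed and kept at 37 C up to 40 h. Nonlytic real-time luminescence from viable cells read at 0, 8, 16, 24, 32 and 40 h.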
(In qHTS, concentration-response curves come from the screen itself.)

Test [2] in a line: qHTS RealTime-Glo MT Cell Viability Assay in HEK293 cells - 40 hour (AID 1224874). Further: nearly all actives have a fitted effect of over 50% in size. Further: potency means the concentration at half of the fitted maximal effect. To be noted: RealTime-Glo luminescence; max response: stronger effect = lower value. The essentials:
(§2)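 qHTS format; HEK293 cells with NanoLuc/prosubstrate reagent, 37 C/5% CO2 for 5 h pre-dosing; compounds 23 nL in DMSO; luminescence at each time point reflects viable cells.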

Test [3] is described as follows: A CellTox Green Cytotoxicity Assay to monitor cytotoxicity in HEK293 cells - 24 hour (AID 1224875). Further: nearly all actives have a fitted effect of over 45% in size. Further: potency means the concentration at half of the fitted maximal effect. The gist of the method: (§3)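 Each value comes from one timepoint of a single continuous run in which HEK293 cells with CellTox Green were exposed to compound for up to 40 h at 37 C, dye fluorescence rising with cell death.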
Test [4] is described as follows: A CellTox Green Cytotoxicity Assay to monitor cytotoxicity in HepG2 cells - 16 hour (AID 1224876). Further: nearly all actives have a fitted effect of over 45% in size. Further: potency means the concentration at half of the fitted maximal effect. The gist of the method: (§4)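 Continuous culture of HepG2 cells with a membrane-impermeant DNA dye; rising fluorescence marks dead cells. Compound exposure lasted up to 40 h at 37 C, with reads every 8 h from 0 h.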
The nature of test [5]: qHTS RealTime-Glo MT Cell Viability Assay in HepG2 cells - 32 hour (AID 1224877). Further: nearly all actives have a fitted effect of over 55% in size. Further: potency means the concentration at half of the fitted maximal effect. The essentials: (§5)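 HepG2 cells (600/well) were dispensed with RealTime-Glo reagents, incubated 5 h at 37 °C, then treated with compounds in DMSO for up to 40 h. Nonlytic NanoLuc luminescence reflecting viable cells was read at each stated time point.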
The nature of test [6]: A CellTox Green Cytotoxicity Assay to monitor cytotoxicity in HepG2 cells - 24 hour (AID 1224878). Further: nearly all actives have a fitted effect of over 45% in size. Further: potency means the concentration at half of the fitted maximal effect. The gist of the method:
as §4

A short description of test [7]: A CellTox Green Cytotoxicity Assay to monitor cytotoxicity in HepG2 cells - 40 hour (AID 1224879). Further: nearly all actives have a fitted effect of over 40% in size. Further: potency means the concentration at half of the fitted maximal effect. The essentials: as §4
A short description of test [8]: qHTS RealTime-Glo MT Cell Viability Assay in HEK293 cells - 0 hour (AID 1224880). Further: top concentration of the series differs between compounds; nearly all actives have a fitted effect of over 45% in size. The gist of the method: as §2
Test [9] can be described thus: A CellTox Green Cytotoxicity Assay to monitor cytotoxicity in HepG2 cells - 0 hour (AID 1224882). Further: nearly all actives have a fitted effect of over 35% in size. The essentials: as §4
Test [10] in a line: A CellTox Green Cytotoxicity Assay to monitor cytotoxicity in HepG2 cells - 32 hour (AID 1224883). Further: nearly all actives have a fitted effect of over 50% in size. Further: potency means the concentration at half of the fitted maximal effect. The gist of the method: as §4
A short description of test [11]: A CellTox Green Cytotoxicity Assay to monitor cytotoxicity in HEK293 cells - 8 hour (AID 1224884). Further: nearly all actives have a fitted effect of over 35% in size. The gist of the method:
as §3

Test [12] is described as follows: qHTS RealTime-Glo MT Cell Viability Assay in HEK293 cells - 24 hour (AID 1224886). Further: nearly all actives have a fitted effect of over 50% in size. Further: potency means the concentration at half of the fitted maximal effect. The essentials:
as §1

Test [13] can be described thus: qHTS RealTime-Glo MT Cell Viability Assay in HEK293 cells - 8 hour (AID 1224887). Further: nearly all actives have a fitted effect of over 50% in size. Further: potency means the concentration at half of the fitted maximal effect. The essentials:
as §2

Test [14] in a line: A CellTox Green Cytotoxicity Assay to monitor cytotoxicity in HEK293 cells - 16 hour (AID 1224888). Further: nearly all actives have a fitted effect of over 35% in size. Further: potency means the concentration at half of the fitted maximal effect. The essentials:
as §3

Test [15] in a line: A CellTox Green Cytotoxicity Assay to monitor cytotoxicity in HepG2 cells - 8 hour (AID 1224890). Further: nearly all actives have a fitted effect of over 45% in size. Further: potency means the concentration at half of the fitted maximal effect. The essentials: as §4
Test [16] in a line: A CellTox Green Cytotoxicity Assay to monitor cytotoxicity in HEK293 cells - 32 hour (AID 1224881). Further: nearly all actives have a fitted effect of over 40% in size. Further: potency means the concentration at half of the fitted maximal effect. The essentials: as §3
Test [17] is described as follows: qHTS RealTime-Glo MT Cell Viability Assay in HepG2 cells - 16 hour (AID 1224885). Further: nearly all actives have a fitted effect of over 50% in size. Further: potency means the concentration at half of the fitted maximal effect. The essentials:
as §5

The nature of test [18]: qHTS RealTime-Glo MT Cell Viability Assay in HepG2 cells - 0 hour (AID 1224889). Further: nearly all actives have a fitted effect of over 50% in size. Further: potency means the concentration at half of the fitted maximal effect. The gist of the method:
as §5

Test [19] is described as follows: qHTS assay to identify small molecule antagonists of the estrogen receptor alpha (ER-alpha) signaling pathway using the BG1 cell line in the presence of 0.1 nM 17-beta-estradiol - cell viability counter screen (AID 1259241). Further: nearly all actives have a fitted effect of over 40% in size. Further: potency means the concentration at half of the fitted maximal effect. The essentials: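 Measures cytotoxicity alongside the ER-alpha antagonist readout: VM7Luc4E2 cells, charcoal-stripped serum, 0.1 nM 17beta-estradiol final, 22 hr compound incubation at 37C, CellTiter-Fluor fluorescence.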

Test [20] is described as follows: qHTS RealTime-Glo MT Cell Viability Assay in HepG2 cells - 8 hour (AID 1224873). Further: nearly all actives have a fitted effect of over 55% in size. Further: potency means the concentration at half of the fitted maximal effect. The gist of the method:
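HepG2 cells (600/well) mixed with RealTime-Glo MT reagent, settled 5 h at 37 C/5% CO2 before compound addition. Nonlytic NanoLuc luminescence from viable-cell prosubstrate reduction read repeatedly during 40 h treatment at 37 C.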

“And” between values parts separate entries of the source, which are not always exact repeats. Equal entries are not always repeated. Records with an inconclusive call do not appear. A structure can be active in one record and inactive in another. The source made the active and inactive calls. The call rests on the fitted dose curve; in most records, active means well fitted curve in the direction sought with a large enough effect in the repeat runs; inconclusive means weak or mixed curves; inactive means no such curve, though single readings can be large; an effect the other way counts as inactive or inconclusive.
On the % scale 0 is the no-effect control and ±100 the full control effect.

As for `O=C(Oc1ccccc1)c1ccccc1C(=O)Oc1ccccc1`, the Potency entry in [1], in test [3], in test [4], in test [5], in [6] and in test [7] was “inactive” each time. In addition, the Potency result in test [8], in [9], in [10], in test [11], in test [12] and in test [13] was “inactive” in each case. Further, the Potency entry in [14] and in test [15] was “inactive” throughout. Further, the max response in test [2] is -2.84% (inactive).
With `CC/C(=C(\c1ccc(O)cc1)c1ccc(OCCN(C)C)cc1)c1ccccc1`, the Potency in [1] was 24.6 µM (active); in test [2], 17.4 µM (active); in test [3] it was 49.1 µM (active); in test [5], 61.8 µM (active); in test [6] it was 55.1 µM (active); in test [7] it was 55.1 µM (active). In addition, the Potency in test [16] is 43.8 µM (active); in test [10] it was 49.1 µM (active); in [17], 61.8 µM (active); in test [12], 21.9 µM (active); in test [14], 55.1 µM (active). The Potency entry in test [8], in test [9] and in test [18] was “inactive” in each case.
In the case of `NC(=O)C1(N2CCCCC2)CCN(CCCN2c3ccccc3CCc3ccc(Cl)cc32)CC1`, the Potency was 21.3 µM (active) in test [1]; 21.3 µM (active) in test [2]; 26.8 µM (active) in test [4]; 23.9 µM (active) in test [5]; 23.9 µM (active) in test [6]; 23.9 µM (active) in [7]. Also, the Potency is 23.9 µM (active) in [10], 23.9 µM (active) in [17], 21.3 µM (active) in test [12] and 23.9 µM (active) in test [13]. In addition, the Potency entry in [8], in test [9], in [18] and in test [19] was “inactive” in each case.
With `Cc1c(C)c2c(c(C)c1OC(=O)CCC(=O)O)CC[C@@](C)(CCC[C@H](C)CCC[C@H](C)CCCC(C)C)O2`, the Potency result in [1], in test [20], in [3], in test [4], in test [9] and in test [17] was “inactive” in each case. The Potency result in test [13], in test [14], in test [15] and in test [19] was “inactive” throughout. In [5], the Potency is 55.6 µM (active).
As for `S=c1[nH]c2ccccc2s1`, the Potency entry in [1], in [20], in [5], in test [7], in [8] and in [17] was “inactive” in each case. For the same compound, the Potency result in [12], in [13], in test [18] and in test [19] was “inactive” each time. Moreover, the Potency in [3] is 43.6 µM (active); in [16], 49 µM (active).
In the case of `CC(C)(C)CC(C)(C)c1ccc(O)c(Cc2ccc(Cl)cc2Cl)c1`, the Potency in [1] is 21.3 µM (active); in test [2] it was 23.9 µM (active); in test [3], 26.8 µM (active); in test [16] it was 23.9 µM (active); in test [12], 23.9 µM (active). Moreover, the Potency entry in test [8], in test [9], in test [11] and in test [18] was “inactive” in each case.
Regarding `C/C=C1/C(=O)C[C@H]2[C@@H]3CCC4=CC(=O)CC[C@]4(C)[C@H]3CC[C@]12C`, the Potency in test [1] was 43.5 µM (active); in test [2] it was 48.8 µM (active); in [7], 43.5 µM (active); in [10], 48.8 µM (active); in test [12], 48.8 µM (active); in test [18], 0.435 µM (active). Also, the Potency entry in test [3], in test [5], in [16], in test [9], in [11] and in test [14] was “inactive” each time. For the same compound, the Potency result in test [15] and in [19] was “inactive” throughout.
For `CCCN(CCC)c1c([N+](=O)[O-])cc(C(F)(F)F)c(N)c1[N+](=O)[O-]`, the Potency in [1] is 12.3 µM (active); in test [20], 48.9 µM (active); in test [3], 54.8 µM (active); in [5] it was 48.9 µM (active); in [7], 54.8 µM (active); in [16], 54.8 µM (active). For the same compound, the Potency in test [10] is 54.8 µM (active); in test [17], 48.9 µM (active); in [12], 19.4 µM (active); in test [13], 9.75 µM (active); in [19] it was 60.9 µM (active). Further, the Potency result in [8], in test [9] and in [18] was “inactive” each time.
For the compound `CCOC(=O)c1nc(C(Cl)(Cl)Cl)n(-c2ccc(Cl)cc2Cl)n1`, the Potency result in [1], in test [3], in [4], in test [6], in [7] and in test [8] was “inactive” in each case. For the same compound, the Potency entry in test [16], in test [9], in test [10], in test [12], in test [14] and in test [18] was “inactive” in each case. Moreover, the Potency result in test [15] was “inactive”. Further, in [2], the max response is -11.5% (inactive).
Consider `O=C(N/N=C/c1ccccc1O)c1ccncc1`, for which the Potency result in test [1], in test [20], in [3], in test [4], in test [5] and in test [6] was “inactive” each time. In addition, the Potency result in [7], in test [8], in [9], in test [11], in test [17] and in [14] was “inactive” throughout. Further, the Potency entry in test [18], in test [15] and in [19] was “inactive” in each case.
With `O=C(NO)C1(NS(=O)(=O)c2ccc(Oc3ccc(F)cc3)cc2)CCOCC1`, the Potency result in test [1], in [20], in test [3], in [4], in test [5] and in [6] was “inactive” each time. Also, the Potency result in test [7], in test [9], in [10], in test [17], in [12] and in test [13] was “inactive” in each case. Moreover, the Potency entry in test [14], in test [18] and in test [15] was “inactive” in each case.
Turning to `CCOC(=O)O[C@]1(C(=O)OCCl)CC[C@H]2[C@@H]3CCC4=CC(=O)C=C[C@]4(C)[C@H]3[C@@H](O)C[C@@]21C`, the Potency result in test [1], in test [20], in test [3], in test [4], in test [5] and in test [6] was “inactive” in each case. Besides, the Potency entry in [7], in test [16], in [9], in test [10], in test [11] and in [13] was “inactive” each time. Also, the Potency result in test [14], in test [15] and in [19] was “inactive” each time. For the same compound, the Potency in [18] was 3.38 µM (active).
As for `C[C@H]1[C@H]2CC[C@H]3[C@@H]4CC=C5C[C@@H](N(C)C)CC[C@]5(C)[C@H]4CC[C@]23CN1C`, the Potency result in test [1], in [20], in test [3], in test [5], in test [7] and in test [8] was “inactive” throughout. The Potency result in test [16], in test [10], in test [11], in [17], in test [12] and in test [13] was “inactive” in each case. For the same compound, the Potency result in [14], in test [18] and in test [19] was “inactive” throughout.
Take `Clc1ccccc1C(c1ccccc1)(c1ccccc1)n1ccnc1`: the Potency in test [1] is 27.5 µM (active); in [20], 27.5 µM (active) and inactive; in test [4], 38.9 µM (active) and inactive; in test [5], 24.5 µM (active) and inactive; in test [6], 21.9 µM (active) and inactive; in test [7] it was 21.9 µM (active) and inactive. Also, the Potency was 43.6 µM (active) and inactive in test [16]; 19.5 µM (active) and inactive in [10]; 24.5 µM (active) and inactive in test [17]; 21.9 µM (active) and 6.01 µM (active) in test [12]; 24.5 µM (active) in test [13]; 49 µM (active) and inactive in test [15]. Besides, the Potency entry in test [8], in test [9], in [11] and in test [18] was “inactive” each time.
